Screens deposited in PubChem BioAssay by National Center for Advancing Translational Sciences (NCATS).
In the library only some 3.2% were active in any assay of this set; here they are far more common.
15-hLO inh: inhibitors of human 15-lipoxygenase (ALOX15) | P16050 | purified 15hLO-1, xylenol orange hydroperoxide absorbance | Potency, µM (doses to about 57.1 µM), hits mostly inhibitors | hit rate 1.4% among 74,000 | AID 887; note: nearly all actives have a fitted effect of over 55% in size
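Readout: Fe(III)-xylenol orange absorbance, 573-to-405 nm ratio as reaction progress. Enzyme 40 nM purified human 15hLO-1, substrate 50 uM arachidonic acid, 6 min RT after 15 min compound preincubation; Hepes pH 7.5 buffer with Triton X-100.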
Casp7 inh: blocks human caspase-7 allosterically or competitively. P55210. recombinant caspase-7, Ac-DEVD-AFC fluorescence rate. Potency, µM (titrated, usually from 57.5 µM), hits mostly inhibitors. hit rate 0.02% among 75,000; active = well fitted inhibition curve with a large enough effect in the main read-out, with a control signal flat, not every such curve was filed as active; inconclusive = small, poorly fitted or top-dose-only effect, or a change in a side signal
Tau fil binding: tau filament binding. Potency, µM (highest dose often 57.1 µM). hit rate 2% among 71,000. P10636. AID 596. recombinant tau filaments, thioflavin S fluorescence, 15 h; filaments grown with octadecylsulfate alongside compound;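 note: actives lower thioflavin S fluorescence by blocking filaments or displacing dye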
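His-tagged recombinant human tau (exons 2, 3 and 10 included), 1 uM, was induced to fibrillize by 30 uM sodium octadecylsulfate with compound present. After 15 h at 37 C, thioflavine S fluorescence (ex 450, em 510 nm) was read.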
DNA Pol III inh: DNA polymerase III holoenzyme inhibition. reconstituted DNA polymerase III holoenzyme replication, biochemical. hit rate 0.25% among 71,000. Potency, µM (highest dose often 57.1 µM). AID 603
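Reconstituted *E. coli* holoenzyme (0.35 nM Pol III, 1 nM beta, 154 nM SSB, 2 nM primase) was preincubated with compound for 15 min at RT. Synthesis on 1.4 nM ssM13Gori ran 35 min, then was stopped with PicoGreen/EDTA and read as dsDNA fluorescence.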
Casp1 inh: caspase-1 (human) inhibition, allosteric or competitive | P29466 | Caspase-1 enzyme, Ac-WEHD-AFC fluorogenic rate | Potency, µM (highest dose often 57.5 µM), most hits filed as inhibitors | hit rate 0.03% among 75,000
Hits are given with their value; i = inactive; ? = inconclusive; nt = not tested or not shown; ! = a repeat was not active; [ ] = another dose, or the depositor's remark. Unless noted, calls come from the whole dose curve; as a rule, active = well fitted curve in the direction sought with a large enough effect; inconclusive = small, poorly fitted or top-dose-only effect, or another doubt; inactive = no such curve, though single readings can be large; an effect the other way counts as inactive or inconclusive.

SMILES | 15-hLO inh | Casp7 inh | Tau fil binding | DNA Pol III inh | Casp1 inh
CCOC(=O)C1CCCN(C(=O)c2cc3nc(-c4cccc(OC)c4)cc(C(F)(F)F)n3n2)C1 (stereo unspecified) | i | ? | i | i | ?
COc1ccc2noc3c2c1C(=O)c1ccccc1-3 | ? | ? | i | i | nt
c1ccc2c(-n3ccnc3)nc(-c3ccoc3)nc2c1 | i | i | i | i | i
COc1ccccc1CNc1nc(-c2cccnc2)nc2ccccc12 | 25µM | i | i | i | i
COc1cccc(Nc2ncc3nc(C)c(=O)n(C)c3n2)c1 | i | i | 12.6µM | i | i
O=c1c(-c2cccs2)nc2cncnc2n1-c1ccccc1 | i | ? | i | i | nt
NCCNC[C@H](O)CO | i[11.4 µM] | i[11.5 µM] | i[11.4 µM] | i[11.4 µM] | i[11.5 µM]
CCN1C(C)=C(C(=O)OC)C(c2ccccc2)N2C(=O)[C@](O)(C(=O)OC)CC(C(C)=O)=C12 (stereo partly specified) | i[11.4 µM] | i[11.5 µM] | nt | nt | i[11.5 µM]
CCn1c2ccccc2c2nc3cc(S(=O)(=O)N4CCOCC4)ccc3nc21 | ? | i | 25µM | i | ?
CCc1nc2sc3ccccc3c(=O)c2c(=O)n1Cc1ccco1 | i | i | 15.8µM | i | i
Cc1nc2ccc(F)cc2cc1C(=O)NCC1CCCO1 (stereo unspecified) | i | i | 12.6µM | i | i
C=C(C)COc1ccc(-c2ncncc2Oc2ccc(OC)cc2)c(O)c1 | i | i | 20µM | i | i
CCOC(=O)CSC1=C(C#N)C(c2ccccc2)C(C(C)=O)=C(C)N1 (stereo unspecified) | i | i | i | i | i
O=C(Nc1cccc2ccccc12)N1CCN(Cc2ccccc2)CC1 | 0.631µM | i | i | i | i
CCC/C=C(\CCC)C(NP(=O)(c1ccccc1)c1ccccc1)c1ccc(C(F)(F)F)cc1 (stereo unspecified) | nt | i | ? | i | i
Cc1ccnc(NC(=O)C2CCN(S(=O)(=O)c3cccc4nsnc34)CC2)c1 | i | i | i | i | i
O=c1c2ccccc2sn1-c1cc(S(=O)(=O)N2CCOCC2)ccc1N1CCOCC1 | 16µM | i | i | i | i
O=C1C=C[C@@H](O)[C@@H]2[C@H]3C(=O)N(c4ccc(F)cc4F)C(=O)[C@@H]3CC[C@@H]12 | i[11.4 µM] | i[11.5 µM] | nt | nt | i[11.5 µM]
CCCN1C(=O)c2cc(C(=O)O)ccc2C1O (stereo unspecified) | 20µM | i | i | i | i
CC(C)CO/N=C1/C[C@@H](O)[C@@H](O)[C@@H]2[C@@H]3C(=O)N(C4CCCCC4)C(=O)[C@H]3CC[C@@H]12 | i[11.4 µM] | i[11.5 µM] | nt | nt | ?
CC(C)(C)c1cc(CN2CCCC(O)C2)c(O)c(C(C)(C)C)c1 (stereo unspecified) | i[11.4 µM] | i | 5.01µM | i[11.4 µM] | i
COc1ccc(C(=O)c2cn[nH]c2-c2cc(Cl)ccc2O)cc1 | 20µM | i | i | i | i
N#Cc1c2c(c(=S)n(-c3ccccc3)c1N)CCCC2 | 1.6µM | ? | i[11.4 µM] | i[11.4 µM] | nt
CCOC(=O)c1c(C)c(C(=O)Nc2ccc(N(C)C)cc2)c(C)n1CC | i | i | 16µM | i | i
CCOC(=O)C(C)Sc1nc(-c2ccco2)cc(C(F)(F)F)c1C#N (stereo unspecified) | i | i | 20µM | i | i
SMILES | 15-hLO inh | Casp7 inh | Tau fil binding | DNA Pol III inh | Casp1 inh
O=C1CCCC2=C1C(c1ccc(Br)cc1)c1c([nH]c(=S)[nH]c1=O)N2 (stereo unspecified) | 25µM | i | i | i | i
Cc1ccc(C(=O)c2cc3c(cc2N)OCCO3)cc1 | i | i | 13µM | i | i
NC(Cc1c[nH]c2ccccc12)C(=O)O (stereo unspecified) | 7.94µM | i | nt | nt | i
Cc1ccc(-c2oc3ccccc3c(=O)c2O)cc1 | i | i | i | i | i
O=C(Nc1ccc2[nH]c3c(c2c1)CCCC3)c1ccco1 | 16µM | i | i | ? | ?
CCOC(=O)NC1(NCc2ccccc2)Oc2ccccc2O1 | i | i | i | i | i
N#Cc1c(NC(=O)CSCC(=O)O)sc2c1CCCC2 | i | i | i | i | i
CC[C@H]1CN(C)[C@H]2Cc3c([nH]c4ccccc34)C(=O)C[C@H]1[C@H]2C(=O)OC | i[11.4 µM] | i[11.5 µM] | i[11.4 µM] | i[11.4 µM] | i[11.5 µM]
c1cc2c3c(c1)c1c(n3CCNC2)CCCC1 | ? | i | 31.6µM | i | i
CN(C)c1ccc(/C(=N\O)C(F)(F)F)cc1 | ? | i | i[11.4 µM] | i[11.4 µM] | i
Cc1ccc(-c2nc3ccccc3[nH]2)s1 | i | i | 13µM | i | i
CCc1ccc(NS(=O)(=O)c2ccc3[nH]cc(C(=O)N4CCCCC4)c(=O)c3c2)cc1 | 4µM | i | i | i | i
N#CCCN1CCN(C(=S)c2ccc(-c3cccc(Cl)c3)o2)CC1 | i | i | 4µM | i | i
Cc1ccc(C)n1-c1ccc(N2CCOCC2)cc1 | 2.51µM | i | 25.1µM | i | i
Oc1ccccc1CNc1nc2ccccc2n1CCN1CCCCC1 | 13µM | i | i | i | i
COC(=O)C/C=C\[C@@H](C)[C@@H](/C=N\OCC[C@H]1C=C[C@H](OC(C)=O)[C@@H](COC(C)=O)O1)NS(=O)(=O)c1ccc(C)cc1 | i[11.4 µM] | i[11.5 µM] | nt | nt | i[11.5 µM]
NC1=N[C@H](c2ccc(Cl)cc2)N(c2ccc(S(=O)(=O)Nc3ncccn3)cc2)C(N)=N1 | i[11.4 µM] | i[11.5 µM] | i[11.4 µM] | i[11.4 µM] | i[11.5 µM]
O=C(O)CNC(=O)c1ccc([N+](=O)[O-])cc1 | i | i | i | i | i
O=C(Nc1ccc(N2CCCCC2)c(C(=O)O)c1)c1ccco1 | i | i | i | i | i
CC(=O)OC[C@@H]1O[C@H](CCO/N=C(\C)CCN2CCCc3nc(C)c(C)cc32)C=C[C@@H]1OC(C)=O | i[11.4 µM] | i[11.5 µM] | nt | nt | i[11.5 µM]
Cc1ncn(-c2ccccc2O)c1C | i[11.4 µM] | i[11.5 µM] | i[11.4 µM] | i[11.4 µM] | i[11.5 µM]
O=C(CSCc1ccc(Cl)cc1)c1ccco1 | 32µM | i | ? | i | i
CC(C)(C(=O)O)c1ccc([C@@H](O)CCCN2CCC(C(O)(c3ccccc3)c3ccccc3)CC2)cc1 | i | i | i | i | i
Cc1cc(C)c(C#N)c(N2CCN(Cc3ccc4c(c3)OCO4)CC2)n1 | i | i | i | i | i
O=c1cc(-c2cccc(O)c2)oc2cc(O)ccc12 | i | i | i | i | i
CCN(CC)c1ccc(NC(=O)Nc2cccc(C(C)=O)c2)cc1 | i | i | 20µM | i | i
CCCN1C(=O)c2cc(C(=O)NC3CCCCCC3)ccc2C1O (stereo unspecified) | i | i | i | i | i
CC(C)(c1cc(Br)c(O)c(Br)c1)c1cc(Br)c(O)c(Br)c1 | 2.51µM | i | ? | i | ?
CCc1ccc(NC(=O)c2ccc3c(c2)C(=O)N(Cc2ccco2)C3=O)cc1 | i | i | 25.1µM | i | i
C/C(CCC(=O)OC[C@@H]1O[C@H](C#Cc2ccccc2)C=C[C@@H]1Oc1ccc(C)cc1)=N/O[C@@H](C)c1cn([C@H]2COC[C@H]2O)nn1 | i[11.4 µM] | i[11.5 µM] | nt | nt | i[11.5 µM]
